Experimental data published in the supplement of paper PMC8728848.
About 410 targets per protein were measured; listed, in parts, are those with the strongest signals and a random draw of the rest.

Tests used:
Assay in all cases: glycan array binding signal (z-score within array); higher = stronger binding
Details in all cases: glycan notation: IUPAC condensed, linker removed
[1] = target: Fuc(a1-2)Gal(b1-3)GalNAc(b1-4)[Neu5Ac(a2-3)]Gal(b1-4)Glc
Summary of the method: (§1)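 Glycan array data were curated from 3228 arrays in the Consortium for Functional Glycomics database and kept only where the protein sequence was available. Glycan names were converted to IUPAC-condensed notation, and columns mapping to the same glycan were averaged. The binding signal is a within-array Z-score, averaged across arrays of the same protein sequence at different concentrations or buffers and across linkers. Negative Z-scores can be read as non-binding.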

[2] = target: Fuc(a1-2)Gal(b1-3)GlcNAc6S
Summary of the method: as §1

[3] = target: Fuc(a1-2)Gal(b1-3)[Fuc(a1-4)]GlcNAc
Summary of the method: as §1

[4] = target: Fuc(a1-2)Gal(b1-4)GlcNAc(b1-2)[Fuc(a1-2)Gal(b1-4)GlcNAc(b1-4)]Man(a1-3)[Fuc(a1-2)Gal(b1-4)GlcNAc(b1-2)Man(a1-6)]Man(b1-4)GlcNAc(b1-4)GlcNAc
Summary of the method: as §1

[5] = target: Fuc(a1-2)Gal(b1-4)GlcNAc(b1-6)GalNAc
Summary of the method: as §1

[6] = target: Fuc(a1-2)Gal6S(b1-4)Glc6S
Summary of the method: as §1

[7] = target: Fuc(a1-2)[Gal(a1-3)]Gal(b1-4)GlcNAc(b1-2)Man(a1-3)[Fuc(a1-2)[Gal(a1-3)]Gal(b1-4)GlcNAc(b1-2)Man(a1-6)]Man(b1-4)GlcNAc(b1-4)[Fuc(a1-6)]GlcNAc
Summary of the method: as §1

[8] = target: Fuc(a1-2)[Gal(a1-3)]Gal(b1-4)GlcNAc(b1-3)[Fuc(a1-2)[Gal(a1-3)]Gal(b1-4)GlcNAc(b1-6)]GalNAc
Summary of the method: as §1

[9] = target: Fuc(a1-2)[Gal(a1-3)]Gal(b1-4)GlcNAc(b1-6)GalNAc
Summary of the method: as §1

[10] = target: Fuc(a1-2)[Gal(a1-3)]Gal(b1-4)[Fuc(a1-3)]Glc
Summary of the method: as §1

[11] = target: Fuc(a1-2)[GalNAc(a1-3)]Gal(b1-3)GlcNAc(b1-3)GalNAc
Summary of the method: as §1

[12] = target: Fuc(a1-2)[GalNAc(a1-3)]Gal(b1-4)[Fuc(a1-3)]GlcNAc
Summary of the method: as §1

[13] = target: Fuc(a1-2)[GalNAc(a1-3)]Gal(b1-4)[Fuc(a1-3)]GlcNAc(b1-3)GalNAc
Summary of the method: as §1

[14] = target: Fuc(a1-3)[Gal(b1-4)]Glc6S
Summary of the method: as §1

[15] = target: Fuc(a1-3)[Gal(b1-4)]GlcNAc(b1-2)Man(a1-3)[Fuc(a1-3)[Gal(b1-4)]GlcNAc(b1-2)Man(a1-6)]Man(b1-4)GlcNAc(b1-4)GlcNAc
Summary of the method: as §1

[16] = target: Gal(a1-3)Gal
Summary of the method: as §1

[17] = target: Gal(a1-3)Gal(b1-3)GlcNAc(b1-6)GalNAc
Summary of the method: as §1

[18] = target: Gal(b1-3)GalNAc
Summary of the method: as §1

[19] = target: Gal(b1-3)GalNAc(b1-3)Gal(a1-4)Gal(b1-4)Glc
Summary of the method: as §1

[20] = target: Gal(b1-3)GalNAc(b1-4)[Neu5Ac(a2-3)]Gal(b1-4)Glc
Summary of the method: as §1

[21] = target: Gal(b1-3)GlcNAc(a1-3)Gal(b1-4)GlcNAc
Summary of the method: as §1

[22] = target: Gal(b1-3)GlcNAc(b1-3)Gal(b1-4)Glc
Summary of the method: as §1

[23] = target: Gal(b1-3)GlcNAc(b1-3)Gal(b1-4)GlcNAc(b1-6)[Gal(b1-3)GlcNAc(b1-3)]Gal(b1-4)Glc
Summary of the method: as §1

[24] = target: Gal(b1-3)GlcNAc(b1-3)GalNAc
Summary of the method: as §1

[25] = target: Gal(b1-3)[Fuc(a1-4)]GlcNAc(b1-3)Gal(b1-4)[Fuc(a1-3)]GlcNAc
Summary of the method: as §1

[26] = target: Gal(b1-4)Glc
Summary of the method: as §1

[27] = target: Gal(b1-4)GlcNAc(b1-2)Man(a1-3)[Gal(b1-4)GlcNAc(b1-2)Man(a1-6)]Man(b1-4)GlcNAc(b1-4)GlcNAc
Summary of the method: as §1

[28] = target: Gal(b1-4)GlcNAc(b1-2)Man(a1-3)[Gal(b1-4)GlcNAc(b1-2)Man(a1-6)][Gal(b1-4)GlcNAc(b1-4)]Man(b1-4)GlcNAc(b1-4)[Fuc(a1-6)]GlcNAc
Summary of the method: as §1

[29] = target: Gal(b1-4)GlcNAc(b1-2)Man(a1-6)Man(b1-4)GlcNAc(b1-4)GlcNAc
Summary of the method: as §1

B1: Pwp5 ND (Candida glabrata) (protein)
chain: MGSSHHHHHHSSGLVPRGSHMASANPVPLTNVCYFPEEYPRQAGFRAITAGLASTILQGSVDELLNYSGLSSLTTQQTTTTTPNFQLPTLPLPTNVYGLTVVPLYLLVQLQGYFVPPVSGQYTFSLENTNDAAIIFFGNPSAFPCGDLSAWPQASADDITVTDGTFPSRTLFLKAGVAYPMRISYYNSLGSGNLAVSFTDPGGTKRTNWNGYIWRYNSCSTCTYT
With B1 the “glycan array binding signal (z-score)” value [1] was -0.235, the “glycan array binding signal (z-score)” value [2] was -0.214 and the “glycan array binding signal (z-score)” value [3] was 0.311. The “glycan array binding signal (z-score)” value [4] was 2.82, the “glycan array binding signal (z-score)” value [5] was 3.91 and the “glycan array binding signal (z-score)” value [6] was 2.41. The “glycan array binding signal (z-score)” value [7] was 0.284, the “glycan array binding signal (z-score)” value [8] was -0.58 and the “glycan array binding signal (z-score)” value [9] was 0.176. For the same binder, the “glycan array binding signal (z-score)” value [10] was -0.527, the “glycan array binding signal (z-score)” value [11] was 0.59 and the “glycan array binding signal (z-score)” value [12] was -0.827. The “glycan array binding signal (z-score)” value [13] was -0.156, the “glycan array binding signal (z-score)” value [14] was 3.45 and the “glycan array binding signal (z-score)” value [15] was 1.55. The “glycan array binding signal (z-score)” value [16] was -0.029, the “glycan array binding signal (z-score)” value [17] was -0.579 and the “glycan array binding signal (z-score)” value [18] was -0.212. The “glycan array binding signal (z-score)” value [19] was 3.41, the “glycan array binding signal (z-score)” value [20] was -0.51 and the “glycan array binding signal (z-score)” value [21] was -0.125. The “glycan array binding signal (z-score)” value [22] was -0.276, the “glycan array binding signal (z-score)” value [23] was -0.519 and the “glycan array binding signal (z-score)” value [24] was -0.596. For the same binder, the “glycan array binding signal (z-score)” value [25] was 0.251, the “glycan array binding signal (z-score)” value [26] was -0.548 and the “glycan array binding signal (z-score)” value [27] was -0.247. The “glycan array binding signal (z-score)” value [28] was -0.557 and the “glycan array binding signal (z-score)” value [29] was 0.775.
